According to PubChem BioAssay:
Activity calls are given as the source filed them. Unless noted, the rule behind the calls is not given here.

Assays:
[1] = anti-His antibody binders, primary screen, artefact control for SMM control protein annotation, biochemical, small-molecule microarray, 635 nm fluorescence (AID 1128); settings: anti-His Alexa647 antibody binding, higher = more signal;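 note: score merges feature fluorescence with signal-to-noise for each printed compound spot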
[2] = system: Human papillomavirus type 1a E7 protein (residues 1-88); assay: HPV1a E7 small-molecule binders, primary screen, biochemical, small-molecule microarray, residues 1-88, 635 nm (AID 1129); settings: small-molecule microarray binding, fluorescence 635 nm; higher = more signal
[3] = target: Focal adhesion kinase 1 (Homo sapiens) (UniProt Q05397); assay: small-molecule microarray binders of FAK, primary screen, biochemical, 635/667 nm fluorescence, BSA, DTT (AID 1130); settings: PTK2 binding, 635 nm fluorescence, higher = more signal;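 note: composite of spot emission at 667 nm and signal to noise over triplicate slides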
[4] = system: Fibrinogen (Alexa647-labelled); assay: fibrinogen binders on compound microarrays, profiling panel, artefact control for SMM control-protein annotation, biochemical, small-molecule microarray, 635/667 nm fluorescence (AID 1131); settings: fibrinogen-A647 binding fluorescence, higher = more signal;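 note: z-score merges 667 nm fluorescence with per-spot signal-to-noise over triplicate slides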
[5] = target: Follistatin (Homo sapiens) (UniProt P19883); assay: follistatin binders on small-molecule microarrays, primary screen, biochemical, small-molecule microarray, 635/667 nm fluorescence (AID 1132); settings: FST binding, 635 nm fluorescence, higher = more signal
[6] = target: Fibroblast growth factor 2 (Homo sapiens) (UniProt P09038); assay: FGF2 binders on small-molecule microarrays, primary screen, biochemical, small-molecule microarray, 635/667 nm fluorescence (AID 1133); settings: small-molecule microarray binding, FGF2, fluorescence 635/667; higher = more signal
[7] = mitochondrial membrane potential change in A549 cells, profiling panel, cell-based, JC-1 fluorescence, basal, 24 h, 100 nL (AID 1138); settings: higher = more signal;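 note: A549 lung adenocarcinoma cells under basal conditions with no added stimulus; test concentration not given here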
Lefty1 = Lefty1 binders on small-molecule microarrays, primary screen, biochemical, small-molecule microarray, 635/667 nm fluorescence (AID 1139); settings: small-molecule microarray binding, fluorescence 635/667; higher = more signal
[8] = system: wheat germ agglutinin (Triticum aestivum), Alexa647-labelled; assay: wheat germ agglutinin binders on compound microarrays, profiling panel, artefact control for SMM control-protein annotation, biochemical, small-molecule microarray, 635/667 nm fluorescence (AID 1140); settings: WGA-A647 binding, 635 nm fluorescence, higher = more signal;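 note: score merges 667 nm feature emission with signal to noise over triplicate slides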
[9] = target: Luciferin 4-monooxygenase (Photinus pyralis) (UniProt P08659); assay: firefly luciferase enzyme inhibitors, primary screen, biochemical, luminescence, purified enzyme, 2006 set (AID 1141); settings: SteadyGlo luminescence, 30 min, higher = more signal, called active from +8 up or from −8 down;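 note: cell-free assay with purified firefly luciferase at 100 ng per well in PBS; test concentration not given here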
[10] = system: Wnt5a (protein binding on small-molecule microarray); assay: Wnt5a binders on small-molecule microarray, primary screen, biophysical, 635/667 nm fluorescence (AID 1142); settings: 635 nm fluorescence, higher = more signal;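 note: fluorescence read at 667 nm with signal to noise per printed feature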
[11] = cell viability in Huh7 cells, primary screen, cytotoxicity control for HCV replication inhibitor project, CellTiter-Glo luminescence, basal, 48 h (AID 1143); settings: Huh7 HCV replicon, higher = more signal, called active from +8 up or from −8 down;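 note: Huh7 hepatoma cells carrying a hepatitis C replication reporter with no stimulus; test concentration not given here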
[12] = P. aeruginosa biofilm formation inhibitors, primary screen, PAO1 strain, BacTiter-Glo luminescence, LB-PBS (AID 1144); settings: 12 h, higher = more signal
[13] = CREB reporter modulators without forskolin, primary screen, cell-based, PC12, CRE-LacZ reporter, unstimulated (AID 1145); settings: no forskolin, luminescence, 4.5 h, higher = more signal, called active from +8 up or from −8 down
[14] = CREB reporter modulators under forskolin, primary screen, cell-based, PC12, CRE-LacZ reporter, forskolin-stimulated (AID 1146); settings: luminescence, 4.5 h, higher = more signal, called active from +8 up or from −8 down;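 note: PC12 cells with 6xCRE LacZ reporter stimulated by forskolin 10 µM; beta-galactosidase reporter signal reflecting CREB driven transcription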
[15] = target: Streptavidin (Streptomyces avidinii) (UniProt P22629); assay: streptavidin binders on small-molecule microarray, primary screen, artefact control for SMM compound annotation, biophysical, 635/667 nm fluorescence (AID 1147); settings: streptavidin binding, higher = more signal;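 note: signal reflects streptavidin binding to arrayed compounds as a control protein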
[16] = small-molecule binders of probe aInhba, primary screen, biochemical, small-molecule microarray, 635/667 nm fluorescence (AID 1148); settings: higher = more signal;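 note: score merges 667nm spot fluorescence with signal-to-noise for antibody binding to printed compounds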
Torsin-1A (Homo sapiens) [17] = target: Torsin-1A (Homo sapiens) (UniProt O14656); assay: torsin A binders from cell lysate, primary screen, small-molecule microarray, wild-type, 635/667 nm (AID 1149); settings: COS7 hTOR1A-WT lysate, 635 nm fluorescence, higher = more signal
Torsin-1A (Homo sapiens) [18] = target: Torsin-1A (Homo sapiens) (UniProt O14656); assay: small-molecule binders of mutant TOR1A in lysate, primary screen, cell lysate, small-molecule microarray, COS7 lysate, 635/667 nm fluorescence (AID 1150); settings: COS7 hTOR1A mutant lysate, 635 nm fluorescence, higher = more signal;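 note: score pools 667 nm emission and signal to noise measuring lysate protein binding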
[19] = system: Sonic hedgehog protein (Shh); assay: small-molecule binders of Shh protein, primary screen, biochemical, small-molecule microarray, 635/667 nm fluorescence (AID 1151); settings: small-molecule microarray binding, 635 nm fluorescence; higher = more signal;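 note: Shh protein binding to compounds spotted on small-molecule microarray slides; score combines spot fluorescence intensity with signal-to-noise across triplicate slides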

Follistatin (Homo sapiens), sequence (P19883 whole entry, looked up): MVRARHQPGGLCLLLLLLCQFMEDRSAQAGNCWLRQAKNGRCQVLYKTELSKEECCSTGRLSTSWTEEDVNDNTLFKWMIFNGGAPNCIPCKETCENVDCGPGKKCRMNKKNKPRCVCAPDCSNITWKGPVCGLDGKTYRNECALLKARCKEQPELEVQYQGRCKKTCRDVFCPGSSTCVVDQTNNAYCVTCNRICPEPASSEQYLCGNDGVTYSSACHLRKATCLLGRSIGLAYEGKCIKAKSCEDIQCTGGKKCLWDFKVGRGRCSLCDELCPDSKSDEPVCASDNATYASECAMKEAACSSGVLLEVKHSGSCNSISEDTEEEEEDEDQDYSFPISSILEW
Fibroblast growth factor 2 (Homo sapiens), sequence (P09038 whole entry, looked up): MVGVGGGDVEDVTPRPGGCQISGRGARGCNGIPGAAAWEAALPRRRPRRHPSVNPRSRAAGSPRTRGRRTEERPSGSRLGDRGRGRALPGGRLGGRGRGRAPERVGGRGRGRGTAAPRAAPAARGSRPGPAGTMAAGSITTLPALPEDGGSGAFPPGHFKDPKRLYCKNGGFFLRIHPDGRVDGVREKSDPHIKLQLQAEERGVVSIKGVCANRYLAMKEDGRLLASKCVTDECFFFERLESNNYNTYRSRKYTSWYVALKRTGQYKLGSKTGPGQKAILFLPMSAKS
Torsin-1A (Homo sapiens), sequence (O14656 whole entry, looked up): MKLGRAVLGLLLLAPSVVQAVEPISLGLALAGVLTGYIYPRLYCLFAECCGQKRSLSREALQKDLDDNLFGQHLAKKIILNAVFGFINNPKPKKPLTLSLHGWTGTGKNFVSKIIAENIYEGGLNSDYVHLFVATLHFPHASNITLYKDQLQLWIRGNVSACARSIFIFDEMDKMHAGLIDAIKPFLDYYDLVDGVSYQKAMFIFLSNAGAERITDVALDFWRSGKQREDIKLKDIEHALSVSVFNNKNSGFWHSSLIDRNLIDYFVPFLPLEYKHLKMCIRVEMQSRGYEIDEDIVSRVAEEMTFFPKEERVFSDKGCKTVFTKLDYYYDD
Luciferin 4-monooxygenase (Photinus pyralis), sequence (P08659 whole entry, looked up): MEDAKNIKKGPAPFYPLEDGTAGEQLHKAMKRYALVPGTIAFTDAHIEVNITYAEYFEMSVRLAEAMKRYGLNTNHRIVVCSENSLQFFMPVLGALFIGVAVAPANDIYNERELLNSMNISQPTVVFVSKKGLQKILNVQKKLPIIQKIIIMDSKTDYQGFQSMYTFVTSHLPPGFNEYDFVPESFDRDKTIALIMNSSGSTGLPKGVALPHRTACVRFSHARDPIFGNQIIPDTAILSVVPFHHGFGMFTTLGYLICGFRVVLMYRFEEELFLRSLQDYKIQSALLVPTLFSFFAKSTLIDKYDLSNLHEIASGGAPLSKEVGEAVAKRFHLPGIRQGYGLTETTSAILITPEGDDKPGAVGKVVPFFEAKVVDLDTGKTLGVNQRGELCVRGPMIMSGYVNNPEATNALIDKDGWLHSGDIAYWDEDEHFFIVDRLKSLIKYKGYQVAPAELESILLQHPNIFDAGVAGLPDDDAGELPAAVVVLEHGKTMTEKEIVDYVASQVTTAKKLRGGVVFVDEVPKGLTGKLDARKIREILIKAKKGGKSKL
Focal adhesion kinase 1 (Homo sapiens), sequence (Q05397 whole entry, looked up): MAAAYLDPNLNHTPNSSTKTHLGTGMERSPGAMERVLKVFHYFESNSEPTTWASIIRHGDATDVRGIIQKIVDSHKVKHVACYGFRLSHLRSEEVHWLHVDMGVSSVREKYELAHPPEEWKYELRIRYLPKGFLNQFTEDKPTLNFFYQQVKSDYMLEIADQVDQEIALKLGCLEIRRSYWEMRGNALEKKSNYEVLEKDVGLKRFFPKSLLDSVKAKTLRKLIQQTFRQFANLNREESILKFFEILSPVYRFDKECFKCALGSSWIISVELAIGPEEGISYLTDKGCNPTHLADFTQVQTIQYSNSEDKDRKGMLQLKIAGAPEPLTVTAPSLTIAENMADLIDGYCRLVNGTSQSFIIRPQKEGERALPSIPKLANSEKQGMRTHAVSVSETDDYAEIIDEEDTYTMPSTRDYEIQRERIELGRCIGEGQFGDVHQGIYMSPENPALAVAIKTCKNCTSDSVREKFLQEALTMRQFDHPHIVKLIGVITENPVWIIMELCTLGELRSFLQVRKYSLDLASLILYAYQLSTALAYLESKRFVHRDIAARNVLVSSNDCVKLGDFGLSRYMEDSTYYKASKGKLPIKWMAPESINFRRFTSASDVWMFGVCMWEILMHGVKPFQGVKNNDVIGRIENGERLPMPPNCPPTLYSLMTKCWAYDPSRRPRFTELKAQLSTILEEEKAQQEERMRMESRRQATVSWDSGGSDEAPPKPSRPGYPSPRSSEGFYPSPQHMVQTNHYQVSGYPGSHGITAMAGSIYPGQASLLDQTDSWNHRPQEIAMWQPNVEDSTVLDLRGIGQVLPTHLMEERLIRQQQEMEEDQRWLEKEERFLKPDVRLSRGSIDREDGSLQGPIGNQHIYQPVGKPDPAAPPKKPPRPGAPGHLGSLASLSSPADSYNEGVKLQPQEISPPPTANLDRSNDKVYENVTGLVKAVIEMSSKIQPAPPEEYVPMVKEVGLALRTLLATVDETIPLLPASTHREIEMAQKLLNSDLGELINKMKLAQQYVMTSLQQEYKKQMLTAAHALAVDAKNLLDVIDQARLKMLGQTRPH
Streptavidin (Streptomyces avidinii), sequence (P22629 whole entry, looked up): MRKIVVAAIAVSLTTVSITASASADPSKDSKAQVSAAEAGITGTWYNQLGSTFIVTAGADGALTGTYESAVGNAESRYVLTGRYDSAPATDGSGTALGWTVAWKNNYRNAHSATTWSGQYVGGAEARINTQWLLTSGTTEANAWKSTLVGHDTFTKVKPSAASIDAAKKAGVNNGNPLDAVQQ

Compound | composite z-score [1] | composite z-score [2] | composite z-score [3] | composite z-score [4] | composite z-score [5] | composite z-score [6] | z-score [7] | composite z-score (Lefty1) | composite z-score [8] | z-score [9] | composite z-score [10] | z-score [11] | z-score [12] | z-score [13] | z-score [14] | composite z-score [15] | composite z-score [16] | composite z-score (Torsin-1A (Homo sapiens) [17]) | composite z-score (Torsin-1A (Homo sapiens) [18]) | composite z-score [19]
CCCCCCCCCCC(O)C1C=CC2C(=O)N(C)C(=O)C2N1NC(=O)OC(C)(C)C (stereo not given) | 0.179 | 0.995 | 0.723 | 0.907 | -0.406 | -0.531 | -1.2 | -0.19 | 0.474 | -1.33 (inactive) | -0.121 | -3.15 (inactive) | 0.918 (inactive) | 0.632 (inactive) | 0.584 (inactive) | 0.548 | 0.0198 | -0.436 | 0.0812 | -0.813
NCCCCCCNC(=O)[C@@H]1C[C@@H]2C(=O)N[C@@H](CCCCN)C(=O)N2[C@@H]1c1cccc(OCCO)c1 | 1.24 | 1.12 | 1.21 | -0.0787 | 0.877 | 0.485 | 0.81 | 1.4 | 0.641 | 0.507 (inactive) | 0.57 | 0.0957 (inactive) | -0.537 (inactive) | -0.26 (inactive) | -0.119 (inactive) | 0.125 | 0.094 | -0.324 | 1.2 | 1.5
CN(C)CCCCNC(=O)[C@@H]1C[C@@H]2C(=O)N[C@@H](Cc3ccccc3)C(=O)N2[C@@H]1c1cccc(OCCO)c1 | 2.09 | 0.579 | -0.0323 | 0.513 | 1.33 | 1.75 | 1.53 | 1.65 | 0.645 | -2.68 (inactive) | 1.2 | -1.6 (inactive) | -0.133 (inactive) | 0.431 (inactive) | -0.903 (inactive) | -0.351 | 0.0543 | 0.75 | 1.54 | 1.55
COCCCNC(=O)[C@@]1(Cc2ccccc2N=[N+]=[N-])COC(c2ccc(OCCCO)cc2)=N1 | 1.47 | 1.22 | 0.614 | 0.967 | 0.773 | -0.186 | 0.961 | -0.351 | 0.976 | -2.1 (inactive) | 0.926 | -1.63 (inactive) | 0.53 (inactive) | -0.641 (inactive) | -0.849 (inactive) | 1.63 | 0.0184 | 0.308 | 0.614 | -0.676
O=C1O[C@@H](c2ccccc2)[C@@H](c2ccccc2)N2[C@@H](c3ccc(OCCO)cc3)[C@]3(C(=O)Nc4ccccc43)[C@@H](C(=O)O)[C@H]12 | 2.37 | 0.177 | -0.0546 | 0.679 | 0.197 | -0.406 | -0.75 | 0.044 | 0.125 | -1.43 (inactive) | 0.615 | -4.21 (inactive) | -0.148 (inactive) | -0.258 (inactive) | 0.273 (inactive) | 0.0928 | 0.697 | 0.043 | 1.65 | 0.301
O=C1OCCC/C=C\[C@H]2OC34C=CCN(CCN5CCOCC5)C(=O)[C@H]3N(CCCCCCO)C(=O)[C@@H]4C12 (stereo not given in full) | 3.45 | 0.167 | -0.447 | -0.613 | -0.318 | -0.25 | 1.13 | 0.337 | 0.33 | -1.05 (inactive) | -0.089 | -0.129 (inactive) | -1.18 (inactive) | 0.325 (inactive) | -0.0772 (inactive) | -0.215 | -0.0791 | 0.944 | -0.404 | 0.837
[N-]=[N+]=Nc1ccccc1[C@H]1OC(c2ccc(OCCCO)cc2)=N[C@@]1(Cc1ccccc1)C(=O)N1CCCCC1 | 1.55 | 1.2 | 0.724 | 0.963 | 1.45 | 1.67 | -1.43 | 0.0229 | 0.945 | -6.62 (inactive) | 1.57 | -3.95 (inactive) | -0.21 (inactive) | 0.722 (inactive) | -0.585 (inactive) | 1.16 | 0.395 | 0.728 | 0.373 | 0.021
CCCCC(=C=CC[C@@H](O)c1ccccc1OCCO)C[C@@H](O)COCc1ccccc1 | 0.0168 | -0.399 | 0.577 | 0.479 | 0.271 | 0.668 | 0.995 | 0.0842 | 0.0771 | -2.59 (inactive) | -0.027 | -2.16 (inactive) | -0.631 (inactive) | 17.1 (active) | -0.749 (inactive) | -0.385 | 0.257 | -0.745 | -0.592 | 0.697
COC(=O)C(CC#Cc1ccc2c(c1)[C@]1(C(=O)N2)[C@H](C(=O)N2CCN(c3ncccn3)CC2)[C@H]2C(=O)O[C@H](c3ccccc3)[C@H](c3ccccc3)N2[C@@H]1c1ccc(OCCO)cc1)C(=O)OC | 2.65 | 1.25 | 0.179 | 0.982 | 1.38 | 1.63 | -1.35 | 1.31 | 1.03 | -1.22 (inactive) | 0.545 | -1.02 (inactive) | -0.99 (inactive) | -0.671 (inactive) | -0.772 (inactive) | 0.736 | 0.109 | 0.393 | 0.798 | 2.23
CCOC(=O)C1CCCCN1 (stereo not given) | 0.313 | 0.859 | -0.0288 | 0.367 | 0.599 | 0.522 | -0.0223 | 0.589 | 0.109 | 0.48 (inactive) | 0.781 | 0.319 (inactive) | 0.566 (inactive) | -0.788 (inactive) | -0.398 (inactive) | 0.412 | 0.705 | 0.544 | 0.388 | 0.506
